# PubChem BioAssay (NCI)
# About 79,000 compounds went through this panel and 15% of them were active in at least one assay; those are over-represented in the sample as a whole. Values without a mark were called inactive. Activity calls are given as the source filed them. No stated cut-off is given here; in the data, active means growth inhibition above about 70%; inactive means the rest.
# Legend:
# [1] = NCI Yeast Anticancer Drug Screen. Data for the rad50 strain (AID 155);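 further: 0% = growth of vehicle-only cultures of the same strain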; settings: S. cerevisiae rad50 strain growth inhibition, hits give high values
# Outline: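 Vehicle-treated cultures provide the reference for the growth inhibition reported for compound-exposed, repair-deficient yeast.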
# [2] = NCI Yeast Anticancer Drug Screen. Data for the mec2-1 strain (AID 157); settings: S. cerevisiae mec2-1 strain, hits give high values
# Outline: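 Cells of the genetically defined mec2-1 yeast strain are incubated with test compound. Inhibition of growth is calculated against vehicle-treated controls.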
# [3] = NCI Yeast Anticancer Drug Screen. Data for the sgs1 mgt1 strain (AID 161);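 further: 0% = growth of cultures given vehicle only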; settings: S. cerevisiae sgs1 mgt1 strain, hits give high values
# Outline: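 Mutant yeast exposed to compound; growth scored against vehicle-only wells.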
# [4] = NCI Yeast Anticancer Drug Screen. Data for the cln2 rad14 strain (AID 165);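 further: 0% = growth equal to vehicle treated cultures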; settings: S. cerevisiae cln2 rad14 strain, hits give high values
# Outline: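 The screen exposed genetically defined yeast (cln2 rad14) to test compounds and scored growth inhibition relative to vehicle-treated controls.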
# [5] = NCI Yeast Anticancer Drug Screen. Data for the bub3 strain (AID 167); settings: S. cerevisiae bub3 mutant strain, hits give high values
# Outline: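 Mutant yeast screening strain plus compound; vehicle-treated cultures serve as the 0% inhibition reference.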
# [6] = NCI Yeast Anticancer Drug Screen. Data for the mlh1 rad18 strain (AID 175); settings: S. cerevisiae mlh1 rad18 strain growth inhibition, hits give high values
# Outline: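 Compound-treated yeast growth, normalised to vehicle controls. Strain bears defined DNA repair mutations.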
# [7] = at 5.0 µM (retest, dose inferred, filed as 0.5)
# [8] = at 50.0 µM (retest, dose inferred, filed as 5.0)
SMILES,"growth inhibition [1, 7]","growth inhibition [1, 8]",growth inhibition ([1]; at 50.0 µM),"growth inhibition [2, 7]","growth inhibition [2, 8]",growth inhibition ([2]; at 50.0 µM),"growth inhibition [3, 7]","growth inhibition [3, 8]",growth inhibition ([3]; at 50.0 µM),"growth inhibition [4, 7]","growth inhibition [4, 8]",growth inhibition ([4]; at 50.0 µM),"growth inhibition [5, 7]","growth inhibition [5, 8]",growth inhibition ([5]; at 50.0 µM),"growth inhibition [6, 7]","growth inhibition [6, 8]",growth inhibition ([6]; at 50.0 µM)
CCCCNCCCCCCCCCCCl,47%,98% (active),99% (active),65%,99% (active),96.5% (active),79% (active),99% (active),98.8% (active),60%,98% (active),64.8%,56%,99% (active),97.2% (active),84% (active),99% (active),98% (active)
O=C(O)c1cc2cc3ccccc3cc2cc1O,-1%,32%,73.3% (active),2%,34%,57.2%,3%,36%,81% (active),-1%,14%,55.2%,0%,22%,51.2%,-1%,27%,64.7%
O=C1c2ccc3ccccc3c2CN2C(=O)CCC12 (configuration not stated),4%,83% (active),25.2%,-11%,16%,-6.6%,-5%,28%,21.7%,7%,66%,-4.3%,-5%,39%,6.2%,4%,43%,23.5%
C=CCNC(=O)NC1=CSC2=NC(=O)C3(NN12)c1ccccc1-c1ccccc13,-1%,50%,76.7% (active),-13%,48%,68.2%,-2%,63%,82.5% (active),0%,83% (active),73.4% (active),-6%,66%,76.4% (active),-6%,64%,82.1% (active)
O=C1C2=Cc3ccccc3CCN2c2ccccc21,4%,4%,88.3% (active),-6%,-6%,90.7% (active),1%,1%,89.8% (active),-8%,-8%,86.2% (active),2%,2%,89.8% (active),2%,2%,83.1% (active)
Cc1ccc(S(=O)(=O)Nc2ccc3c(c2)C(=O)c2ccccc2-3)cc1,14%,90% (active),91.7% (active),6%,93% (active),91.4% (active),7%,95% (active),91.3% (active),-5%,89% (active),58.5%,6%,94% (active),93.7% (active),17%,94% (active),84.9% (active)
ClC1=C(Cl)C2c3ccccc3C1c1ccccc12,-4%,97% (active),93.6% (active),6%,97% (active),76.2% (active),0%,97% (active),95.7% (active),-4%,97% (active),65.2%,-9%,98% (active),47.9%,-5%,97% (active),95.7% (active)
NS(=O)(=O)c1ccc(NC(=S)/N=C\C(C(=O)c2ccccc2)=C(\O)c2ccccc2)cc1,7%,12%,6.9%,-2%,-15%,1.7%,0%,-5%,9.8%,-19%,-18%,41.5%,3%,8%,8.15%,10%,-7%,2.15%
c1ccc2c(c1)Nc1ccccc1[P+]21c2ccccc2Nc2ccccc21,98% (active),99% (active),82.8% (active),99% (active),99% (active),98.8% (active),99% (active),99% (active),59.4%,99% (active),99% (active),84.3% (active),99% (active),99% (active),98.7% (active),99% (active),99% (active),98.6% (active)
Cc1ccc(S(=O)(=O)N(c2ccccc2-c2ccccc2)C(C)C(=O)O)cc1 (configuration not stated),2%,67%,92.3% (active),13%,80% (active),88.3% (active),20%,62%,96% (active),3%,76% (active),91.5% (active),4%,66%,82.5% (active),5%,87% (active),94.3% (active)
c1ccc2c(c1)[nH]c1cc3ccncc3cc12,-45%,90% (active),79.3% (active),-30%,29%,46.9%,-24%,52%,45.6%,-13%,42%,34.7%,-49%,51%,34.5%,-75%,56%,61.7%
CC1C(c2ccc3c(c2)OCO3)c2cc3c(cc2OC1N1CCOCC1)OCO3 (configuration not stated),28%,49%,21.3%,19%,36%,7.3%,17%,38%,-18.1%,25%,27%,3.7%,27%,28%,18.7%,27%,46%,20.3%
C[n+]1c(-c2ccc(/C=C/C=N\NC(=O)c3ccc(C(=O)N/N=C\C=C\c4ccc(-c5cn6ccccc6[n+]5C)cc4)cc3)cc2)cn2ccccc21,18%,98% (active),96.1% (active),5%,97% (active),96.8% (active),16%,98% (active),96.8% (active),22%,97% (active),96.3% (active),36%,97% (active),95.5% (active),21%,97% (active),96.8% (active)
COc1ccc2nc3cc(Cl)ccc3c(NCCNc3c4ccc(Cl)cc4nc4ccc(OC)cc34)c2c1,34%,97% (active),98.5% (active),26%,97% (active),92.8% (active),20%,99% (active),96.2% (active),37%,90% (active),98.4% (active),16%,97% (active),99.2% (active),28%,97% (active),97.3% (active)
Cc1c(NC(=O)C(=O)N=NC(=O)c2ccncc2)c(O)c2ccccc2c1O,-15%,91% (active),91% (active),-31%,90% (active),93.5% (active),-5%,69%,91.9% (active),-24%,82% (active),90.4% (active),1%,96% (active),91% (active),-6%,93% (active),91.3% (active)
CN1C=CC(C(O)(c2ccccc2)c2ccccc2)CC1 (configuration not stated),-2%,1%,1.25%,-6%,8%,19.3%,2%,0%,10%,-5%,4%,51.6%,-5%,-3%,16.7%,-4%,5%,22.8%
Cc1c(CC=C(c2ccccc2)c2ccccc2)cccc1C[N+](C)(C)C,95% (active),73% (active),90.7% (active),78% (active),34%,62.8%,99% (active),98% (active),99% (active),2%,61%,48.1%,25%,72% (active),80.2% (active),95% (active),98% (active),98.2% (active)
O=C1C(c2ccccc2)=[N+]([O-])c2ccccc21,2%,39%,87.4% (active),1%,98% (active),98% (active),-2%,92% (active),98.2% (active),0%,12%,73.5% (active),29%,80% (active),99.2% (active),4%,92% (active),76.3% (active)
CC(=O)Nc1ccc2c(c1)/C(=N/O)c1ccccc1-2,-5%,76% (active),67.2%,-11%,90% (active),42%,-1%,89% (active),74.9% (active),-11%,56%,64.5%,-3%,77% (active),72.4% (active),17%,92% (active),77.3% (active)
